Screens: PubChem BioAssay, National Center for Advancing Translational Sciences (NCATS)
FMDV antiviral – antivirals against foot and mouth disease virus | FMDV antiviral cell-based qHTS | Potency, µM (series often up to 57.9 µM), inactives show at the top dose activity change, negative = inhibition, usual class: inhibitors | 1.2% of 410,000 active | AID 1159524; calls by dose curve; tested in HEK293T cells; further: read-out not given here; potency means the concentration at half of the fitted maximal effect; nearly all actives have a fitted effect of over 45% in size
Vaccinia Venus – inhibitors of vaccinia virus (Venus reporter). Potency, µM (titrated, usually from 36.5 µM), for inactives: top-dose activity change, negative = inhibition, usual class: inhibitors. 0.46% of 330,000 active. AID 720580. Vaccinia virus Venus reporter expression, fluorescence; calls by dose curve; tested in A549 cells; further: potency means the concentration at half of the fitted maximal effect; nearly all actives have a fitted effect of over 30% in size
HCMV antiviral – human cytomegalovirus inhibition; HFF cells, HCMV-luciferase reporter, 72 h; active compounds read low; activity change, negative = inhibition, % at 57.5 µM; 4.5% of 410,000 active; in the data active means activity change below about -60%; inconclusive means no clear call, values can overlap the other calls; inactive means above about -39%
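Cell-based, HFFs, 1000 cells/well, 16 h 37C; cpds in DMSO + HCMV-luc, MOI 1 PFU/cell; 72 h 37C; OneGlo luminescence after 5 min RT; norm. to buffer vs Salinomycin 10uM.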
Marburg entry inh – Marburg virus entry inhibition | Marburg virus pseudotyped entry inhibition, cell reporter | Potency, µM (top dose mostly 37.8 µM), for inactives: top-dose activity change, negative = inhibition, most hits filed as inhibitors | 1.8% of 300,000 active; calls by dose curve; tested in HEK293 cells; further: potency means the concentration at half of the fitted maximal effect
Vaccinia mCherry – vaccinia inhibition (mCherry reporter); Vaccinia virus mCherry reporter infection, fluorescence; Potency, µM (series often up to 36.5 µM), inactives show at the top dose activity change, negative = inhibition, most hits filed as inhibitors; 0.63% of 310,000 active; AID 720579; calls by dose curve; tested in A549 cells; further: potency means the concentration at half of the fitted maximal effect; nearly all actives have a fitted effect of over 35% in size
Lassa entry inh – blocks Lassa virus binding to or entry into cells; Lassa virus pseudotype entry inhibition, cell reporter; Potency, µM (titrated, usually from 37.9 µM), inactives show top-dose activity change, negative = inhibition, usual class: inhibitors; 1.2% of 300,000 active; AID 540256; calls by dose curve; tested in HEK293 cells; further: potency means the concentration at half of the fitted maximal effect; nearly all actives have a fitted effect of over 50% in size
* hit, by the source's call; i = inactive; ? = inconclusive; / = no result shown; [ ] = another dose, or the depositor's remark. The list is not random: actives were taken first. Their share in the collection is about 6.5%. On the % scale 0 is the no-effect control and ±100 the full control effect.

SMILES	FMDV antiviral	Vaccinia Venus	HCMV antiviral	Marburg entry inh	Vaccinia mCherry	Lassa entry inh
O=C(NNc1ccccc1Br)C(O)(c1cccc(C(F)(F)F)c1)c1cccc(C(F)(F)F)c1	35.5µM*	?	-99.3*	?	11.2µM*	?
Cc1ccc(N2CCN(C(=O)Nc3cccc([N+](=O)[O-])c3)CC2C)cc1 (stereo not given)	?	-27.4%	-64.8*	?	-29.5%	?
CCOC(=O)Cc1csc(NC(=S)NC(=O)c2ccc(Cl)cc2)n1	3.2%	-6.9%	-84.1*	3.6%[46.1 µM]	/	-1.7%
Cc1ccccc1-n1nnnc1Sc1nnnn1-c1ccccc1	8.91µM*	?	?	?	/	?
Cc1ccc(N2C(=O)NC(=O)/C(=C/C=C/c3ccco3)C2=O)cc1	?	-25.3%	-98.3*	?	-15.7%	-26.9%
O=C(C(=O)c1cc(Br)ccc1O)c1cc(Br)ccc1O	-3.4%	?	-97.3*	?	?	?
c1ccc(CN2CCN(c3nc4ccccc4c4ccccc34)CC2)cc1	-0.5%	-9.5%	?	-21.1%	/	-19.3%
CCOC(=O)c1c(C)oc2c(F)c(F)c(F)c(F)c2c1=O	11.2µM*	-29.3%	-103.5*	?	/	?
COc1ccc(CCC(=O)Nc2ccc(Cl)c(S(=O)(=O)N3CCCC3)c2)cc1	-28.3%	-21.2%	-102.5*	/	i	/
COc1cccc(/C=C/c2nccc3ccccc23)c1OC	/	-17.3%	/	/	-20.1%	/
COc1cccc(Cn2c(=O)cnc3cnc(OC)nc32)c1	-1.3%	/	/	/	/	/
CCOc1ccc(/C=N/n2c(C3CCCCC3)n[nH]c2=S)cc1	-15.4%	/	-81.2*	/	/	/
CC(=O)N(CCC(c1ccco1)C(C)C)Cc1ccc(Cl)cc1 (stereo not given)	-28.2%	-5.6%	-35.7	-25.1%[46.1 µM]	-11.1%	10µM*
O=c1[nH]c(NNC(=S)NCc2ccccc2)nc2c1C1(CCCCC1)Cc1ccccc1-2	-23.0%	/	-62.3*	/	/	/
CC(C)c1nc2cccnc2n1C1CCN(C(=O)Cn2cccn2)CC1	-12.0%	4.0%	/	/	-10.3%	/
COc1ccc(OC)c(Nc2ccc(Nc3cc(OC)ccc3OC)nn2)c1	?	-26.0%	-86.3*	?	-28.8%	-15.3%
COc1cccc(/C=N/Nc2ncnc(N)c2[N+](=O)[O-])c1OC	-40.3%	/	/	?	/	8.2µM*
CN(C)CCCNc1c2c(nc3ccccc13)CCC2	-8.8%	/	-94.9*	/	/	/
CCCCCCCC/C=C\CCCCCCCCOC[C@H](COP(=O)([O-])OCC[N+](C)(C)C)OC(C)=O	7.7%[6.7 µM]	-13.0%[3.33 µM]	/	/	-0.3%[3.33 µM]	/
Nc1[nH]c(=O)ncc1-c1ccc([N+](=O)[O-])cc1	/	/	-15.6	/	/	/
CCCCOc1ccc(CNC(=O)c2cc3n(n2)CCCN(Cc2ccc(C)cc2)C3=O)cc1	-23.7%	?	-38.0	/	?	?
COc1ccc(CN2CCCC(c3nc(C)ncc3-c3ccc(F)cc3)C2)c(OC)c1OC (stereo not given)	-10.3%	-16.4%	/	/	-12.3%	/
Cc1nn(C)c2c1c(C(F)(F)F)cc(=O)n2CC(=O)NCc1ccc(OC(C)C)cc1	-11.1%	-5.3%	2.1	/	-4.5%	4.9%[46.1 µM]
Cn1nc(C(F)(F)F)c(-c2cccc(C(F)(F)F)c2)c1NC(=O)c1cccnc1	-21.7%	/	-78.4*	/	/	/
COc1ccc(C(=O)c2sc(Nc3ccccc3F)nc2N)cc1	29.1%	/	100.3	/	/	/
CN1CCN(c2nc3ccccc3nc2C(C#N)C(=O)OC2CCCCC2)CC1 (stereo not given)	10.1%	/	13.1	-41.8%	/	-9.5%
CNC(=O)/C(C#N)=C/c1c(N(Cc2ccccc2)Cc2ccccc2)nc2ccccn2c1=O	-22.9%	?	-35.9	15.8µM*	-19.7%	11.2µM*
CCCCCCCCCCCCCCCC[n+]1ccc(CC(O)c2c(C)[nH]c3ccccc23)c2ccccc21 (stereo not given)	/	i	/	/	i	/
Cc1cccc(Cl)c1NC(=O)C(Nc1ccccc1)c1ccccc1F (stereo not given)	/	/	-26.9	/	/	/
CCN(CC)S(=O)(=O)c1cccc(C(=O)N/N=C/c2ccc(O)c(O)c2O)c1	?	-7.5%	34.4	0.5%	i	5.7%
